Results reported in PubChem BioAssay.
Some of the results follow. Calls of active or inactive are those of the source. Unless noted, no stated cut-off is given here; in the data, active means activation above about 33%; inactive means the rest.

Tests used:
[1] = PERK-eIF2a-CHOP pathway stimulators, retested – cell-based, CHO-CHOP luciferase reporter, single concentration, confirmation (AID 463112); details: CHO-CHOP cells, CHOP-luciferase reporter luminescence; at 10 µM; stronger effect = higher value; percent of tunicamycin response, DMSO as zero;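 further: 0% = DMSO wells and 100% = tunicamycin 10 µg/mL wells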
[2] = lowers stimulated NF-kB luciferase signal in Jurkat – cell-based, luminescence, single concentration, T-cell NF-kB inhibitor project, confirmation (AID 435020;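 active means inhibition reaching about 45% at 4 µM in either replicate, limit read from the data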;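 further: plate controls were PMA/ionomycin stimulated DMSO wells for no effect and unstimulated DMSO wells for full effect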); details: PMA/ionomycin-induced, 16 h, at 4 µM, stronger effect = higher value
[3] = target: Sentrin-specific protease 8 (Homo sapiens) (UniProt Q96LD8); assay: human SENP8 peptidase blockers, hit retest – biochemical, luminescence, single concentration, confirmation (AID 488912;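 active means mean inhibition across replicates above about 50%, limit read from the data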); details: Recombinant SENP8, Z-RLRGG-aminoluciferin luminescence, 60 min; at 12.5 µM; stronger effect = higher value
[4] = target: Sentrin-specific protease 6 (Homo sapiens) (UniProt Q9GZR1); assay: inhibition of human SENP6 catalytic domain – biochemical, luminescence, single concentration, confirmation (AID 488915;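 active means mean inhibition above about 50% in the one-dose retest, limit read from the data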); details: recombinant SENP6, Z-RLRGG-aminoluciferin luminescence; at 12.5 µM; stronger effect = higher value
[5] = target: Sentrin-specific protease 7 (Homo sapiens) (UniProt Q9BQF6); assay: human SENP7 peptidase blockers, hit retest – biochemical, luminescence, single concentration, confirmation (AID 488917;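 active means mean inhibition above about 50% in the one-dose retest, limit read from the data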); details: recombinant SENP7, Z-RLRGG-aminoluciferin luminescence, 40 min; at 12.5 µM; stronger effect = higher value
Caspase-3 (Homo sapiens) = Caspase-3 (Homo sapiens) (UniProt P42574); assay: human caspase-3 activity blockade, out-of-family – biochemical, single concentration, selectivity assay for SENP inhibitor project, confirmation (AID 488918;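 active means mean inhibition above about 50%, limit read from the data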;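 further: plate controls were enzyme with DMSO for no effect and wells without caspase-3 for full effect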); details: purified caspase-3, Z-DEVD-aminoluciferin luminescence, 60 min; at 12.5 µM; stronger effect = higher value
[6] = Ultra-Glo luciferase signal interference – biochemical, single concentration, SENP8 reaction pre-completed, artefact control for SENP inhibitor project, confirmation (AID 488919;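 active means mean inhibition above about 50% when retested at one dose, limit read from the data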;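 further: plate controls were DMSO wells with completed reaction for no effect and substrate without enzyme for full effect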); details: Pre-incubated SENP8/Z-RLRGG-aminoluciferin, luciferase luminescence interference; at 12.5 µM; stronger effect = higher value
[7] = target: Tumor necrosis factor receptor superfamily member 10B (Homo sapiens) (UniProt O14763); assay: viability loss of caspase-8 NB7 cells with TRAIL – with/without TRAIL, luminescence panel, confirmation (AID 651596; in the data active means activity above about 50%); details: NB7 neuroblastoma + caspase-8, TRAIL sensitization, NB7 Caspase-8, with TRAIL, mean of runs, at 10 µM, stronger effect = higher value
[8] = as above; details: NB7 neuroblastoma + caspase-8, without TRAIL, NB7 Caspase-8, without TRAIL, mean of runs, at 10 µM
[9] = target: Protein Mdm4 (Homo sapiens) + E3 ubiquitin-protein ligase Mdm2 (Homo sapiens) (UniProt O15151+Q00987); assay: human Mdm2/MdmX binding disruption – cell-based, luminescence, single concentration, set 2, confirmation (AID 504601;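 active means mean inhibition of the luminescence signal across two replicates at or above 26 percent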); details: SaOS-2 split-luciferase Mdm2/MdmX complementation, at 8 µM, stronger effect = higher value
[10] = Brca1-Bard1 BiLC signal decrease – luminescence, single concentration, counter-screen for Mdm2/MdmX interaction inhibitor project, confirmation (AID 504668; call rule not given here); details: Brca1/Bard1 bimolecular luciferase complementation counterscreen, at 8 µM, stronger effect = higher value
[11] = NF-kB reporter suppression in CF airway cells – cell-based, GFP fluorescence, single concentration, confirmation (AID 602472; in the data active means inhibition above about 40%;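 further: stimulus PAF is a Pseudomonas aeruginosa filtrate and not platelet activating factor; plate controls were DMSO wells with stimulus for no effect and unstimulated DMSO wells for full effect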); details: KKLEB CF airway cells, PAF-induced NF-kB-GFP fluorescence, overnight; at 5 µM; stronger effect = higher value
[12] = NFkB reporter suppression in cystic fibrosis bronchial cells – cell-based, uHTS hits, panel, cytotoxicity readout, dose response (AID 624344); details: CF bronchial epithelial cells, PAF-induced NFkB reporter inhibition, with PAF, run 1; at 79 µM (top of the series) unless noted
[13] = as above; details: CF bronchial epithelial cells, PAF-induced NFkB reporter inhibition, with PAF, run 2; at 79 µM (top of the series) unless noted
[14] = inhibition of PEG-3 promoter luciferase signal – cell-based, HeLa, luciferase reporter, single concentration, confirmation (AID 602417;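 active means at 20 µM dose, 40% or more inhibition averaged across four replicates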); details: HeLa PEG-Prom luciferase reporter, luminescence, overnight; at 20 µM; stronger effect = higher value
[15] = HIF-2a driven luciferase blockers, single dose – luminescence, 786-0 RCC cells, confirmation (AID 651580;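 active means mean inhibition across four replicates of at least 40 percent at the single tested concentration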); details: HIF-2a luciferase reporter luminescence, overnight, at 18.8 µM, stronger effect = higher value
[16] = HIF-1a luciferase reporter signal reduction – MiaPaCa-2 cells, single concentration, counter-screen for HIF-2a inhibitor project, confirmation (AID 651589;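 active means mean inhibition of the reporter signal across four replicates at the single tested dose of 50% or more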); details: MiaPaCa-2 HIF-1a luciferase reporter, desferoxamine, overnight; at 18.8 µM; stronger effect = higher value
PEG-3 [17] = target: PEG-3 (UniProt Q6IN02); assay: inhibition of PEG-3 promoter-driven reporter – cell-based, HeLa, luciferase, CREF/GAPDH counter-screen panel, dose response (AID 624167); details: CREF/GAPDH counter-screens; HeLa PEG-Prom luciferase reporter, overnight, run 1, dose range 1, at 100 µM (top of the series) unless noted
PEG-3 [18] = target: PEG-3 (UniProt Q6IN02); assay: as above; details: CREF/GAPDH counter-screens; HeLa PEG-Prom luciferase reporter, overnight, run 2, dose range 1, at 100 µM (top of the series) unless noted
Rat fibroblasts (CREF) [19] = assay: as above; details: CREF/GAPDH counter-screens; run 1, dose range 1, at 100 µM (top of the series)
Rat fibroblasts (CREF) [20] = assay: as above; details: CREF/GAPDH counter-screens; run 2, dose range 1, at 100 µM (top of the series)

Sequence of Protein Mdm4 (Homo sapiens) + E3 ubiquitin-protein ligase Mdm2 (Homo sapiens) (O15151 whole entry, looked up): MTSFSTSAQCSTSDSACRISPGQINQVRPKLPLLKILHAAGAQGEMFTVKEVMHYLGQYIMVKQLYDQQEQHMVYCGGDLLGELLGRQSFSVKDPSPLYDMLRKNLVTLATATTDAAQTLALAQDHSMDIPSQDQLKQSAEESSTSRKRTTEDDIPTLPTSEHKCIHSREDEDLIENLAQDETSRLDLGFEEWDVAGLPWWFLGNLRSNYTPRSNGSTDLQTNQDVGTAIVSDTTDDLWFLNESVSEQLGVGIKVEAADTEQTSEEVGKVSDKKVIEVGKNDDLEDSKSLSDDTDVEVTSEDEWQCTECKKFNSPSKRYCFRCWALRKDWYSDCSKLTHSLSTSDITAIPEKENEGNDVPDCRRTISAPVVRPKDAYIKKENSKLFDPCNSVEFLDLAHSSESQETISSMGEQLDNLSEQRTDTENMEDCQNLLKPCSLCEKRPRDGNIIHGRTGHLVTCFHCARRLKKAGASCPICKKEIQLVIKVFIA
Sequence of Protein Mdm4 (Homo sapiens) + E3 ubiquitin-protein ligase Mdm2 (Homo sapiens) (Q00987 whole entry, looked up): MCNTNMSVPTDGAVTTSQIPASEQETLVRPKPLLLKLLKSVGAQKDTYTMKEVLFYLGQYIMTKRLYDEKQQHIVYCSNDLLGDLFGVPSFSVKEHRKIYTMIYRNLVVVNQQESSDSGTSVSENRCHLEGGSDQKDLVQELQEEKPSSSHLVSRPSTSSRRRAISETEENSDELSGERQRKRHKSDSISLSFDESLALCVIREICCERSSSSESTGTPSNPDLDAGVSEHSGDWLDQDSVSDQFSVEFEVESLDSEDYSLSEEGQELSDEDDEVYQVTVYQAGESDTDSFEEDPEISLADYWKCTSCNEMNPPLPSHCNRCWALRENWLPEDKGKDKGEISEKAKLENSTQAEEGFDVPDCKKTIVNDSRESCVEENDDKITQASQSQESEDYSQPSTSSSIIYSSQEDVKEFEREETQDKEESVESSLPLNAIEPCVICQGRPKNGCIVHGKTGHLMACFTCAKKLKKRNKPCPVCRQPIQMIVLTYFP
Sequence of Sentrin-specific protease 6 (Homo sapiens) (Q9GZR1 628-1112 limits assumed): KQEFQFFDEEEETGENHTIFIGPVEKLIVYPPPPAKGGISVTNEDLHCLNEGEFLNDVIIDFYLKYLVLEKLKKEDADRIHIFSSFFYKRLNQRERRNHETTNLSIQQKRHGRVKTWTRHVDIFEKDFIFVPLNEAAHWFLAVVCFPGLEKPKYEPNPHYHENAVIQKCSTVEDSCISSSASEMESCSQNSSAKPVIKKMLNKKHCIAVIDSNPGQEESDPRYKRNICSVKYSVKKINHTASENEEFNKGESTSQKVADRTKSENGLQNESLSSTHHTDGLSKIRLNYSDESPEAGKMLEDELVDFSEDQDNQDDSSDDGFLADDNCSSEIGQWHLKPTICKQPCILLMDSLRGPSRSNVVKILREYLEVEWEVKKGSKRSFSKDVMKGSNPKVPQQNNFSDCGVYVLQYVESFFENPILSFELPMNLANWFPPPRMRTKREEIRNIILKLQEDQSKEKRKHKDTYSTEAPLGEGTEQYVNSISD
Sequence of Sentrin-specific protease 8 (Homo sapiens) (Q96LD8 whole entry, looked up, the tested form may be a part): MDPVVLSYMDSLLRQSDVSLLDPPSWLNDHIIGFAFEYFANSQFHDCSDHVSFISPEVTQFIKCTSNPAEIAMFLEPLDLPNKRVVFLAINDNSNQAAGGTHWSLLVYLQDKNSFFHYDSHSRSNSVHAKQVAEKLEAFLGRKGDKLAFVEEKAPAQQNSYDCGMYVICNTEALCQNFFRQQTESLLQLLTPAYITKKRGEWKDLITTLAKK
Sequence of Caspase-3 (Homo sapiens) (P42574 28-227 limits assumed): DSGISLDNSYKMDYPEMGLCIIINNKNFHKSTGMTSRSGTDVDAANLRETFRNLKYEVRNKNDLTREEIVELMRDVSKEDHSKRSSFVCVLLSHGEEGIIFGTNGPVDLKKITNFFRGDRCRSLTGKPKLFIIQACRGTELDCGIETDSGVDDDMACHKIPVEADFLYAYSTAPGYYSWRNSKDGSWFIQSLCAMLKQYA
Sequence of Tumor necrosis factor receptor superfamily member 10B (Homo sapiens) (O14763 whole entry, looked up): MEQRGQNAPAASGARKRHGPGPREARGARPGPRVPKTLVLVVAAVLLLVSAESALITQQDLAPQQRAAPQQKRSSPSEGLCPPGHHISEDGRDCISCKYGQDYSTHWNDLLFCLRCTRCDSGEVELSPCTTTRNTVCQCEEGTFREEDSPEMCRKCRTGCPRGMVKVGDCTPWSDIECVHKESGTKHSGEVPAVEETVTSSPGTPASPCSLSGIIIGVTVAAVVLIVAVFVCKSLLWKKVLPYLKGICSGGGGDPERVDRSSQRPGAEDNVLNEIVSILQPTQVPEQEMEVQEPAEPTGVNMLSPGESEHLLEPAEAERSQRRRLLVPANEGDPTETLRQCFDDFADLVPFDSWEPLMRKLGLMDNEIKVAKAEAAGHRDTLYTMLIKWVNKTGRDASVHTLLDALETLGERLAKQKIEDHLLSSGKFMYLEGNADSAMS
Sequence of Sentrin-specific protease 7 (Homo sapiens) (Q9BQF6 706-1050 limits assumed): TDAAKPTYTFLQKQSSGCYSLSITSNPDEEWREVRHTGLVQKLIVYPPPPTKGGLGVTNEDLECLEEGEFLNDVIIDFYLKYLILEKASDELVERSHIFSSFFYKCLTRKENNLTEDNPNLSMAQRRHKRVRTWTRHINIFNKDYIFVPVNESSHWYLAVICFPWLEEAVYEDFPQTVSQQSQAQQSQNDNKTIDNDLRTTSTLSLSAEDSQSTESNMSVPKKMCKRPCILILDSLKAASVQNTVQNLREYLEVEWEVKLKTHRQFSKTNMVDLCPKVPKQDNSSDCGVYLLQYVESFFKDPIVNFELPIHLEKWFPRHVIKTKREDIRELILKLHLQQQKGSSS
Sequence of PEG-3 (Q6IN02 whole entry, looked up): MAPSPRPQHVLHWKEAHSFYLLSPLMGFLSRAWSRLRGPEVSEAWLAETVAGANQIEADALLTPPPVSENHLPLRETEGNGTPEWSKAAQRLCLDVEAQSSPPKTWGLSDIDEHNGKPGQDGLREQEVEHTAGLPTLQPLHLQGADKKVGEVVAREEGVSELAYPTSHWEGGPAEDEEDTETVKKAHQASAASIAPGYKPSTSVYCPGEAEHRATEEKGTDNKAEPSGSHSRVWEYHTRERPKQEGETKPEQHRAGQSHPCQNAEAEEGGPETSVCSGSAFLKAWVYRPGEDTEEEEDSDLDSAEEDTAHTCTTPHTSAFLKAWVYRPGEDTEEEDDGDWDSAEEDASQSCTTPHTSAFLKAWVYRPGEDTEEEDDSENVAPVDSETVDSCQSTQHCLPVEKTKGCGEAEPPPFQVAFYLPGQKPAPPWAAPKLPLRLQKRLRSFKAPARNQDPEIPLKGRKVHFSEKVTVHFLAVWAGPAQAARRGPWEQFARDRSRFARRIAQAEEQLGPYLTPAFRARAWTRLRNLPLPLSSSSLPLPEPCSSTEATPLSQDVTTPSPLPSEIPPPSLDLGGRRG

With CCc1nn(-c2cc(Oc3cccc4ccccc34)nc(-c3ccccc3)n2)c(N)c1C#N the activation [1] was 40.1% (active).

In the case of Cc1cccc(/C(N)=N/OC(=O)c2ccccc2Cl)c1, the inhibition [2] is reported as -97.8% (inactive), the inhibition [3] is reported as 97.7% (active) and the inhibition [4] is reported as 98.9% (active). For the same molecule, the inhibition [5] was 102% (active), the inhibition (Caspase-3 (Homo sapiens)) was 97.2% (active) and the inhibition [6] was 96.8% (active). For the same molecule, the activity [7] was 77.6% and the activity [8] was 84.8%.

With CC1(C)CC(N2CCN(C(c3ccccc3)c3ccccc3)CC2)=CC(=[N+]2CCCCC2)C1 the inhibition [2] was 69.6% (active), the activity [7] was 74.7% and the activity [8] was 56.2%.

For O=[N+]([O-])c1ccc(C=Nc2ccc(Cl)cc2Cl)s1, the activation [1] was 74.2% (active), the inhibition [3] was 9.7% (inactive) and the inhibition [4] was 19.4% (inactive). For the same molecule, the inhibition [5] was 18.5% (inactive), the inhibition (Caspase-3 (Homo sapiens)) was 7.4% (inactive) and the inhibition [6] was 8.1% (inactive).

In the case of CSc1nnc(NC(=O)c2nc(S(=O)(=O)Cc3ccc(C)cc3)ncc2Cl)s1, the activation [1] is reported as 87% (active), the inhibition [9] is reported as 100% (active) and the activity [7] is reported as 74.5%. The activity [8] was 82.2%.

With Oc1c(CN2CCN(c3ccc(F)cc3)CC2)cc(Cl)c2cccnc12 the activation [1] was 196% (active) and the inhibition [10] was 25.7% (active).

With Cc1cccc(Nc2nc3c(S(=O)(=O)c4ccccc4)nnn3c3ccccc23)c1C the activation [1] was 128% (active).

For O=C(NCCc1ccc(Cl)cc1)c1cccc(N2CCCC2=O)c1, the activation [1] was 1.95% (inactive).

With CC1CC2=C(CC1/C=N/NC(N)=S)C(C)(C)CCC2 (stereo not given) the activation [1] was 29.4% (inactive).

For CC(C)(C)C(=O)OCc1nc(-c2ccc(O)c(O)c2)cs1, the activation [1] was 144% (active).

For Nc1ccccc1SC(C[N+](=O)[O-])c1ccccc1 (stereo not given), the activation [1] was -9.65% (inactive).

For COCCNc1nc(-n2nc(C)cc2C)nc2sc3c(c12)CCCC3, the activation [1] was 8.5% (inactive).

In the case of COc1ccccc1/C=N\Nc1cc(C)nc(-n2nc(C)cc2C)n1, the activation [1] is reported as 38% (active).

In the case of Cc1cccc(C)c1NC(=O)C(Cl)C(=O)c1ccccc1 (stereo not given), the activation [1] is reported as 85.6% (active).

In the case of Cc1cc(N/N=C\c2ccc(Br)cc2)nc(-n2nc(C)cc2C)n1, the activation [1] is reported as 12.3% (inactive).

For O=C1Nc2ccc(Br)cc2/C1=N/N=C/C1=C(N2CCOCC2)C(=C\c2ccccc2)/CC1, the activation [1] was 53.4% (active).

For CCOc1ccc2nc(Cl)c(C3CC(c4ccccc4)=NN3C(=O)c3cccs3)cc2c1 (stereo not given), the activation [1] was -1.15% (inactive).

In the case of COc1ccc(C(=O)NCC(=O)N/N=C/c2ccc([N+](=O)[O-])o2)cc1OC, the activation [1] is reported as 35.6% (active).

With C=CS(=O)c1sc(Cl)c(N2CCOCC2)c1[N+](=O)[O-] (stereo not given) the activation [1] was -10.6% (inactive).

With CN(C)CCCn1c(SCc2ccc(Cl)cc2)nnc1-c1ccncc1 the activation [1] was -0.025% (inactive).

In the case of O=C1CC(c2cccc(Cl)c2)CC(O)=C1C=Nc1ccccc1 (stereo not given), the activation [1] is reported as 70.8% (active).

With OCCNc1nc(Nc2ccc(Cl)c(Cl)c2)nc2ccccc12 the activation [1] was 41% (active), the inhibition [10] was 24.3% (active) and the inhibition [11] was 81.5% (active). The inhibition [12] was 110% and the inhibition [13] was 105%.

In the case of CS(=O)(=O)N(Cc1ccccc1)c1ccc(C(=O)NN=C2CCCCCC2)cc1, the activation [1] is reported as -1.8% (inactive).

With Cc1ccc(-c2nnc(-c3ccc(NC(=O)c4cccs4)cc3)o2)cc1 the activation [1] was 134% (active).

With Cc1cccc(CS(=O)(=O)c2ncc(Cl)c(C(=O)Nc3ccc(F)cc3)n2)c1 the activation [1] was 88.1% (active), the inhibition [9] was 103% (active) and the inhibition [14] was 95.7% (active). The inhibition [11] was 44% (active), the inhibition [15] was 99.3% (active) and the inhibition [16] was 86.8% (active). It also gave an inhibition (PEG-3 [17]) of 99.1%, an inhibition (PEG-3 [18]) of 98.3% and an inhibition (Rat fibroblasts (CREF) [19]) of 100%. It also gave an inhibition (Rat fibroblasts (CREF) [20]) of 96.3%.

For O=C(CN1CCN(S(=O)(=O)c2cc(Cl)ccc2Cl)CC1)c1ccc(O)c(O)c1, the activation [1] was 21.2% (inactive).

For CCOC(=O)c1cnc(Nc2nc3ccccc3o2)nc1CSC(=S)N1CCCCC1, the activation [1] was 92.7% (active).

With COc1ccccc1N=Cc1c(O)c2ccccc2oc1=O the activation [1] was 124% (active), the inhibition [3] was 43.2% (inactive) and the inhibition [4] was 53.7% (active). For the same molecule, the inhibition [5] was 49.6% (inactive), the inhibition (Caspase-3 (Homo sapiens)) was 19.3% (inactive) and the inhibition [6] was 27.7% (inactive).

For CC(C)(C)Nc1nc(-c2ccccn2)nc2ccccc12, the activation [1] was 20.4% (inactive) and the inhibition [10] was 23.3% (active).

In the case of CCOC(=O)/C=c1\s/c(=C\c2ccc(C#N)cc2)c(=O)n1CC(=O)Nc1cccc(C)c1C, the activation [1] is reported as 1.05% (inactive).

For CSc1nc(-c2ccccc2)nc(C(Cl)Cl)n1, the activation [1] was 28.5% (inactive), the inhibition [9] was 97.7% (active) and the inhibition [15] was 59.7% (active). For the same molecule, the inhibition [16] was 105% (active).

With CCCCCC(=O)Nc1ccc(C(=O)N/N=C/c2ccc([N+](=O)[O-])cc2)cc1 the activation [1] was 79% (active).

For COC(=O)c1ccc(C(=O)Nc2cc(Cl)ccc2Cl)cc1NC(=O)c1ccccc1C, the activation [1] was 10.6% (inactive).

With CC(=O)/C(=N\Nc1ccc(Cl)cc1Cl)Sc1cccc2cccnc12 the activation [1] was 184% (active).

In the case of Nc1nc(CC(=O)CSc2ccc(Cl)cc2)nc(Nc2ccc(F)cc2)n1, the activation [1] is reported as 40% (active) and the inhibition [10] is reported as 29.2% (active).

In the case of Cc1c(NC(=O)CSc2cccc3cccnc23)c(=O)n(-c2ccccc2)n1C, the activation [1] is reported as 123% (active).

With CCCOC1CCCN(Cc2cn(C)nc2-c2ccccc2F)C1 (stereo not given) the activation [1] was -0.8% (inactive).

With N#Cc1cccc(NC(=O)COC(=O)c2ccccc2C(=O)c2ccc(Cl)c([N+](=O)[O-])c2)c1 the activation [1] was 26.1% (inactive), the inhibition [9] was 103% (active) and the inhibition [11] was 108% (active). For the same molecule, the inhibition [15] was 55.9% (active), the inhibition [16] was 108% (active) and the inhibition [12] was 103%. It also gave an inhibition [13] of 111%.

With COc1ccc2c(c1OC)C(=O)OC2Nc1nc(-c2ccccc2)cs1 (stereo not given) the activation [1] was 29.9% (inactive), the inhibition [9] was 103% (active) and the inhibition [11] was 106% (active). The inhibition [15] was 26% (inactive), the inhibition [16] was 105% (active) and the inhibition [12] was 109%. It also gave an inhibition [13] of 103%.

With COc1cccc2sc(Nc3nc(C)c(C(C)=O)s3)nc12 the activation [1] was 58.5% (active), the inhibition [3] was 51.3% (active) and the inhibition [4] was 47.9% (inactive). The inhibition [5] was 83.9% (active), the inhibition (Caspase-3 (Homo sapiens)) was 56.6% (active) and the inhibition [6] was 72.3% (active).

With COc1ccc(-c2cc(C(F)(F)F)nc(S(C)(=O)=O)n2)cc1OC the activation [1] was 210% (active) and the inhibition [10] was 24.3% (active).
